Most compounds without a hit are left out; they make up all but 11% or so of the library.
HEK cytotox: kills HEK 293 cells; AID 1345083; 6.6% of 94,000 active; HEK 293 viability, ATP luminescence (CellTiter-Glo), 48-72 h; Potency, µM (series often up to 115 µM), inactives show at the top dose activity change, negative = cytotoxicity, hits mostly inhibitors; also: nearly all actives have a fitted effect of over 60% in size
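250 HEK 293 cells/well; compound by pintool; incubated 48 or 72 hr at 37 degree Celsius; CellTiter-Glo added, 10 min RT, luminescence imaged.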
NPR1 antag: human Npr1 receptor antagonism; P16066; HEK293 hNpr1 GloSensor cGMP, ANP-stimulated luminescence; Potency, µM (highest dose often 46.3 µM), without a hit: at the top dose activity change, negative = inhibition, hits mostly inhibitors; 1.6% of 76,000 active; calls by dose curve; also: nearly all actives have a fitted effect of over 60% in size
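Compound pre-incubated 30 min at room temperature on GloSensor-loaded HEK293 cells stably carrying hNpr1 and the pGS-40F cGMP biosensor. Stimulation uses hNppA at 0.1 nM final; luminescence is taken at baseline and 20 min post-agonist.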
Luciferase inh: inhibitors of firefly (Photinus pyralis) luciferase; P08659; purified P. pyralis luciferase, luminescence, biochemical; Potency, µM (titrated, usually from 115 µM), most hits filed as inhibitors; 2.5% of 76,000 active; AID 1347043; also: nearly all actives have a fitted effect of over 65% in size
Target sequence (P08659 whole entry, looked up): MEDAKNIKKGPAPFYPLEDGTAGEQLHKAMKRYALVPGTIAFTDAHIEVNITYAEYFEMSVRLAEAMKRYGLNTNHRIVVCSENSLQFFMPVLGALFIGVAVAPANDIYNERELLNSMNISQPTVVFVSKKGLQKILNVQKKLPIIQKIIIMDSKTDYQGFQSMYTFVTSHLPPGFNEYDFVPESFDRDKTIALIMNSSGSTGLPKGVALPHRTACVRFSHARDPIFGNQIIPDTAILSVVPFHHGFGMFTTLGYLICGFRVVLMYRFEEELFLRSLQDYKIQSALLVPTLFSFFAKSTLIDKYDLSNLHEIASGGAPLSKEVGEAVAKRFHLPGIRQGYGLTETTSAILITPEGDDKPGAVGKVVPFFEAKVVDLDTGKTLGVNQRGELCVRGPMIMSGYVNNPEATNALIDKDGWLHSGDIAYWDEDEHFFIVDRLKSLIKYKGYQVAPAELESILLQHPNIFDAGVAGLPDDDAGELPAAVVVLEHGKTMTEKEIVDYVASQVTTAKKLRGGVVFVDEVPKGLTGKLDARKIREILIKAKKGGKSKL
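FLuc 10nM, D-luciferin 10uM, ATP 10uM, Mg acetate 10mM, Tris acetate pH 7.5, Tween/BSA; cpd qHTS; enzyme added last; CCD luminescence.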
3T3 cytotox: kills NIH 3T3 cells; NIH 3T3 viability, CellTiter-Glo ATP luminescence, 48-72 h; Potency, µM (top dose mostly 96.7 µM), inactives show at the highest dose activity change, negative = cytotoxicity, actives largely listed as inhibitors; 4.3% of 94,000 active; AID 1345082; also: nearly all actives have a fitted effect of over 55% in size
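Luminescent ATP readout (CellTiter-Glo, 10 min RT) after 48 or 72 hr compound exposure of NIH 3T3 cells seeded at 400 cells/well in 1536-well format; quantitative HTS.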
Active calls of the source: *; i = inactive; ? = inconclusive; . = not tested or not shown; ! = not active in a repeat; [ ] = dose if it differs, or a comment. Unless noted, calls follow the shape of the dose curve; as a rule, active = well fitted curve in the direction sought with a large enough effect; inconclusive = small, poorly fitted or top-dose-only effect, or another doubt; inactive = no such curve, though single readings can be large; an effect the other way counts as inactive or inconclusive. % is scaled to controls: 0 for no effect and ±100 for the full control effect; potency is read from the fitted curve at half-maximal effect.

SMILES | HEK cytotox | NPR1 antag | Luciferase inh | 3T3 cytotox
FC(F)(F)c1ccc(CN2CCC3(CC(c4cccnc4)=NO3)C2)cc1 (stereo not given) | ? | . | . | -17.3%
O=C(Nc1ccc(F)c(F)c1)N1CCc2c(c3ccccc3n2CC2CC2)C1 | 12.6µM* | -24.9% | i | ?
C=CCCOC(=O)N1C[C@@H](C(=O)OCC)[C@@H]2Oc3cc(OC)ccc3[C@@H]21 | -18.3% | . | . | ?
Cn1cc(CN2CCN(c3ccc(C#N)cn3)CC2)c(-c2ccccc2)n1 | 79.4µM* | 2.1% | i | ?
O=c1[nH]c(C2CCCN(Cc3ccc(-c4cc(F)cc(F)c4)cc3)C2)nc2ccc(F)cc12 (stereo not given) | 44.7µM*! | -26.0% | i | ?
Cc1ccc(Nc2ccnc(N3CCCC(C(=O)NCc4cccc(F)c4)C3)n2)cc1 (stereo not given) | 50.1µM* | . | . | ?
CCCN1CCN(C(=O)c2c(OCC3CC3)cc(=O)n3c2CCOCC3)CC1 | -16.4% | . | . | -7.9%
CCOC(=O)C1CCN(C(=O)c2nc3sccn3c2-c2ccncc2)CC1 | i | . | . | -16.1%
CCN1C[C@H]2COc3cc(OC)ccc3[C@H]2N(C(=O)COc2ccccc2)CCC1=O | 1.9% | . | . | ?
O=C1CC2(CCN(C(=O)C3CCCN(C(=O)Nc4ccc(Cl)cc4)C3)CC2)Oc2ccccc2N1 (stereo not given) | 22.4µM* | . | . | ?
COc1cc(C)ccc1OCC(=O)c1ccc2c(c1)N(CC(=O)N1CCCC1)C(=O)CO2 | ? | -8.8% | i | -24.2%
CCOc1ccc(CN2CCN(C/C=C/c3ccccc3OC)CC2CCO)cc1 (stereo not given) | 20µM* | -13.6% | i | ?
O=C(Nc1cccc(F)c1)N1CCc2c(c3ccccc3n2CC2CC2)C1 | 44.7µM* | -15.9% | i | 25.1µM*
COc1cccc(CN2CCc3c(cc(C(=O)Nc4ccccc4OC)n3C)C2)c1 | 39.8µM* | -2.7% | 15.8µM* | ?
O=C(N[C@H]1CCN2C(=O)c3cc(-c4ccc(Cl)cc4)ccc3NC(=O)[C@H]12)c1cccs1 | ? | -15.4% | 11.2µM* | ?
COc1cccc(CN2CCc3c(cc(C(=O)Nc4ccccc4)n3C)C2)c1 | 44.7µM* | -25.9% | 15.8µM* | ?
O=C(c1ccccc1)N1CCC(Oc2ccccc2)C1 (stereo not given) | -3.5% | 2.5% | i | -24.8%
OC[C@H]1CCN(c2ccnc3c(C(F)(F)F)cccc23)C[C@H]1O | ? | -0.9% | i | -3.6%
CCNC(=O)[C@@H]1C[C@H](NC(=O)c2cccc(-c3ccc(F)cc3)c2)CN1C | ? | 0.6% | 35.5µM* | -28.1%
COc1ccc2ccc(OCc3nc(C(=O)NC(C)c4n[nH]c(C)n4)co3)cc2c1 (stereo not given) | 44.7µM* | 11.2µM* | ? | -27.7%
CCOC(=O)c1ccc(NC(=O)Cn2c(=O)n(CC)c(=O)c3c2cc(C)n3C)cc1 | ? | -0.5% | i | ?
COc1ccccc1-c1ccc2ncc(Nc3ccc4c(c3)OCO4)n2n1 | ? | -4.2%[70.6 µM] | i | ?
C=CCCC(CN1CCCOCC1)Oc1ncc(C)c(N(C)C)n1 (stereo not given) | ? | -6.7% | i | -22.1%
COc1ccccc1Nc1ccnc(N2CCCC(C(=O)NCC3CC3)C2)n1 (stereo not given) | ? | . | . | 35.5µM*
COc1ccc(CN2C[C@H](O)C[C@H]2c2nc(-c3ccncc3)no2)cc1 | ? | -0.4%[70.6 µM] | i | -10.9%[174 µM]
SMILES | HEK cytotox | NPR1 antag | Luciferase inh | 3T3 cytotox
O=C(NCC(=O)N1CCOCC1)c1ccc(-c2cnc3ccccc3c2)cc1 | ? | . | . | -11.8%
COc1ccc(C(=O)N2CCN(C(=O)c3nc4cccnc4n(C4CC4)c3=O)CC2)cc1 | -6.9% | . | . | -20.1%
CC(NC(=O)c1ccc2cccc(F)c2n1)c1ccccc1-n1cccn1 (stereo not given) | ? | -2.0% | 35.5µM* | ?
COc1ccc(C(=O)N2CCCC(c3nn(-c4ccccn4)c(=O)[nH]3)C2)cc1 (stereo not given) | i | . | . | i
Nc1ccccc1CN1CCCC2(Cc3ccccc3CNC2=O)C1 (stereo not given) | ? | . | . | -18.3%
COC[C@H]1NC(=O)CC[C@H]1C(=O)N1CCN(c2ccccc2)CC1 | 0.0% | . | . | -15.5%
c1ccc(CN2CCC[C@H]2c2nc(-c3ccnc(N4CCOCC4)c3)no2)cc1 | 89.1µM* | -24.5%[70.6 µM] | i | ?
COc1cccc(-c2noc(-c3ccc(-c4ccc(O)cc4)nc3)n2)c1OC | ? | -1.2% | ? | 44.7µM*
CC(C)C[C@@H]1N[C@H](C(=O)NCc2cccnc2)Cc2c[nH]c3cccc1c23 | 25.1µM* | -1.1%[70.6 µM] | i | ?
Cc1ccc(-c2cccc(CN3CCCC(c4nc5ccc(C)cc5c(=O)[nH]4)C3)c2)c(C)c1 (stereo not given) | 35.5µM*! | -1.7% | i | ?
O=C(c1ccc(Cl)cc1)N1CC2(CCCN(Cc3ccc(Cl)cc3)C2)Cc2ccccc21 (stereo not given) | ? | . | . | 31.6µM*
Cc1cccc(-c2cccc(CN3CCC(NC(=O)Cc4cccc(Cl)c4)CC3)c2)c1 | 20µM* | . | . | 14.1µM*
O=C(c1ccccc1Cl)N1CCC(C(=O)N2CCCC(c3nc4ncccc4[nH]3)C2)CC1 (stereo not given) | -2.2% | . | . | -12.6%
COc1ccc2[nH]c3c(c2c1)CCNC31CCN(C(=O)C2CCC2)CC1 | -31.5% | 2.1% | i | -28.6%
COc1ccccc1-c1cccc(C(=O)N2CCN(C(=O)c3ccccc3C)CC2)c1 | 31.6µM* | . | . | 35.5µM*
COc1ccc(CNc2ncnc3c2CN(C2CCCNCC2)C(=O)CN3C)cc1 (stereo not given) | -2.7% | . | . | -3.0%
CNC(=O)c1cc(C)nc2onc(C3CCCN(C(=O)c4ccc(Cl)cc4)C3)c12 (stereo not given) | ? | . | . | -22.9%
COc1ccccc1C(=O)N1CCCC2(CN[S+](=O)([O-])c3cccnc3N2)C1 (stereo not given) | i | . | . | 4.5%
COc1ccccc1-c1cccc(CN2CCCC(C(=O)Nc3cccc(Cl)c3)C2)c1 (stereo not given) | 25.1µM* | . | . | 15.8µM*
COc1ccccc1CN1CCCn2nc(C)c(-c3cnccc3C)c21 | 39.8µM* | ? | i | 44.7µM*
Cc1cnc(C(=O)NCC23CCC=C2N(C)C(=O)CC3)cn1 (stereo not given) | -0.5% | 7.4% | i | -10.2%
CN1C[C@H](NCc2cccc(Cl)c2)CCC[C@@H](C(=O)NCc2cc(F)cc(F)c2)CC1=O | 44.7µM* | 5.4% | i | ?
N#Cc1cccc(C(=O)Nc2ccc3ncnc(N4CCCCC4)c3c2)c1 | ? | -11.4% | i | ?
COc1ccc2ccc(OCc3nc(C(=O)NCc4cnc(C)cn4)co3)cc2c1 | ? | -21.8% | i | ?
Cc1ccc(-c2nc(C(=O)N3CCN(c4ccc(C)cc4)CC3)no2)cc1 | 1.6% | -1.3% | 14.1µM* | 1.4%
CCNC(=O)N[C@@H]1C=C[C@@H](c2c(C)nn(-c3ccccc3[N+](=O)[O-])c2C)C1 | ? | -27.2%[70.6 µM] | ? | -25.6%[174 µM]
Cc1ccccc1N1Cc2c(ncnc2N2CCN(Cc3ccccc3)CC2)N(C)CC1=O | ? | -10.9% | i | -26.0%

Bioassay records (PubChem BioAssay)
